PubChem BioAssay AID504339 (National Center for Advancing Translational Sciences (NCATS), 2011)
The campaign covered roughly 390,000 compounds. About 17,000 (4.4%) were called active. Roughly 8% stayed inconclusive and do not appear here. The call rests on the fitted dose curve; in most records, active means well fitted inhibition curve with a large enough effect; inconclusive means small, poorly fitted or top-dose-only effect; inactive means no such curve, though single readings can be large or run the other way. The list comes from a sample in which actives are over-represented; it also holds similar structures and randomly drawn compounds.

Molecular target: Lysine-specific demethylase 4A (Homo sapiens) (UniProt O75164)
Sequence (O75164 whole entry, looked up, the tested form may be a part): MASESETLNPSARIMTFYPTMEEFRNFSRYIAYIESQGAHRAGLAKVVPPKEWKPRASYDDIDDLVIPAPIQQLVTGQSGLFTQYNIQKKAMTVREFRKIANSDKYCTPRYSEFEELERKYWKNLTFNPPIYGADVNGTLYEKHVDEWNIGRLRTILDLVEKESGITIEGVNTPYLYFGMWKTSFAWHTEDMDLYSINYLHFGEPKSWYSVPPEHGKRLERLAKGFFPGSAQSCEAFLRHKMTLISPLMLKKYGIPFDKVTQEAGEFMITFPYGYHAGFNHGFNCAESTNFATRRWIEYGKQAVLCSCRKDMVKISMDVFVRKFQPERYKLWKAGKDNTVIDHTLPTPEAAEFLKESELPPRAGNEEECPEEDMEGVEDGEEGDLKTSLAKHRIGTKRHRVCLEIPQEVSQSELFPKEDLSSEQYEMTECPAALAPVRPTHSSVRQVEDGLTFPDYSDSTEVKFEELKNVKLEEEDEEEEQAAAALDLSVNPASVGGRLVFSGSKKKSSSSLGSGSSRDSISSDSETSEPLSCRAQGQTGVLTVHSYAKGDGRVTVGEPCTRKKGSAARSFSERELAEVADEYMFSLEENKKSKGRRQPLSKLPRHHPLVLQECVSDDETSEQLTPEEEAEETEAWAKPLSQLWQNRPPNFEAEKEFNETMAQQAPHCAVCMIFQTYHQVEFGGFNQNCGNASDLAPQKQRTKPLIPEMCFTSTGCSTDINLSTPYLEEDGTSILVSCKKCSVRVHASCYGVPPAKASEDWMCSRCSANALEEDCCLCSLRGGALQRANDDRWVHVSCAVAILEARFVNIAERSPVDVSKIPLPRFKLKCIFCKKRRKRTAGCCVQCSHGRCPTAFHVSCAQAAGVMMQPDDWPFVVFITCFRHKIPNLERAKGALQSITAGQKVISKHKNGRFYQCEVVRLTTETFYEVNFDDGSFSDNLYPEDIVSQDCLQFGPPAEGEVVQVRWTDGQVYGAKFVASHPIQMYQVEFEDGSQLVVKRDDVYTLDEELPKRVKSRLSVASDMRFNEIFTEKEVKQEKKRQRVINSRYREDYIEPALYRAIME
Assay: qHTS Assay for Inhibitors of JMJD2A-Tudor Domain; further: nearly all actives have a fitted effect of over 50% in size
Conditions: AlphaScreen JMJD2A-Tudor / H3K4me3 peptide binding; series mostly up to 114 µM; activity change, negative = inhibition: at the top concentration
On the % scale 0 is the no-effect control and ±100 the full control effect; potency means the concentration at half of the fitted maximal effect.

Activity change, negative = inhibition, inactive:
Cc1nn(-c2ccc(N3CCCCC3)nn2)c(C)c1CCC(=O)NCc1ccc(F)cc1 -23.3%
COc1ccc(-c2onc(C)c2C)cc1S(=O)(=O)NCCc1ccccc1 -11%
CCC(CO)Oc1cc(NC(=O)c2ccc(Cl)cc2)c2ncn(C(C)C)c2c1 (configuration not stated) -21.4%
CN(C)c1nccc(NCc2ccccc2)c1C#N -7.38%
COc1ccc(CNc2nc(NCc3ccc(OC)cc3)c3ncn(C4CCCC4)c3n2)cc1 -20.8%
CCOC(=O)c1cccc(NC(=O)c2cc(S(=O)(=O)N3CCCC(C)C3)cn2C)c1 (configuration not stated) -16%
CC1CCCCN1Cc1c(O)ccc2c(=O)c(-c3cccc(Cl)c3)c(C(F)(F)F)oc12 (configuration not stated) -9.62%
O=C(CN1C(=O)CCn2nc(-c3ccccc3)cc21)NCc1ccccc1 -17.2%
Cc1nc2c(-c3ccccc3)c(C)nn2c(C)c1CCC(=O)NCCc1ccccc1 -5.39%
COc1ccc(Cl)cc1NC(=O)CN(C)CC(=O)Nc1ccc2c(c1)OCO2 -21.9%
COc1ccc(Cl)cc1NC(=O)CN(C)C(=O)c1ccc2n[nH]nc2c1 -12.5%
Cn1c(=O)oc2cc(S(=O)(=O)CCC(=O)NCCc3ccc(Cl)cc3)ccc21 4.85%
COc1ccc(Cl)cc1NC(=O)CCS(=O)(=O)c1cc2c(cc1C)NC(=O)CO2 -11.8%
CC(=O)N1CCc2cc(Br)cc(S(=O)(=O)CCC(=O)NCCc3ccc(Cl)cc3)c21 -8.19%
COc1ccc(Cl)cc1NC(=O)CCC(=O)c1ccc(C)cc1 -3.53%
CCCOc1ccc(-c2cccc(NS(=O)(=O)c3ccccc3)c2)nn1 -19.9%
COc1ccc(OC)c(-c2csc(-c3c(N)c(C(=O)c4ccccc4)n4ccccc34)n2)c1 -11.1%
CCc1ccc(C(=O)CC2(O)C(=O)N(CCc3ccccc3)c3ccc(Br)cc32)cc1 (configuration not stated) -21.5%
C=C1CCN(Cc2ccc(OC)cc2)S(=O)(=O)c2ccccc21 5.52%
CC1Cc2cc(S(=O)(=O)CCC(=O)NCc3ccc(Cl)cc3)ccc2N1C(=O)C1CC1 (configuration not stated) 10%
Cc1cc(C)cc(NS(=O)(=O)c2ccc(-c3cc(C)no3)s2)c1 -0.325%
COCCn1c(SCC(=O)c2cc(C)ccc2C)nc2cc(C(=O)NC3CCCC3)ccc2c1=O -10.4%
O=[N+]([O-])c1cc(-c2nc(-c3ccccc3)no2)ccc1NCc1ccco1 -32.1%
Cc1ccc(CNC(=O)CCNS(=O)(=O)c2ccc3c(c2)oc(=O)n3C)cc1 -5.3%
O=C1OC(C(=O)Nc2cccc(Br)c2)Cc2ccccc21 (configuration not stated) -5.15%
CCOC(=O)C1CCCN(CC(=O)Nc2cc(C)c3c(=O)oc4ccccc4c3n2)C1 (configuration not stated) -12%
CCOc1ccc(NC(=O)CCc2c(C)nn(-c3ccc(N4CCCC4)nn3)c2C)cc1 -22.7%
Cc1nn(CC(=O)NCCc2ccccc2)c(=O)c2c1sc1ccccc12 -21.5%
CCOc1ccc(CC(=O)NCCc2csc3nc(-c4ccccc4F)nn23)cc1 -13.4%
CCOC(=O)c1c(C)[nH]c(C)c1S(=O)(=O)N(C)CC(=O)N1CCN(c2ccccc2)CC1 -26.3%
COC(=O)c1c(NC(=O)c2cc(=O)c3c(C)cc(C)cc3o2)sc2c1CCCC2 -0.694%
O=C(NCCc1ccccc1)c1cnc2sc(N3CCCC3)nn2c1=O -0.333%
CCCN(C(=O)Cn1cc(S(=O)(=O)N2CCN(c3ccccc3F)CC2)c2ccccc2c1=O)c1cccc(C)c1 -9.25%
COc1cccc(C(=O)Nc2ccc3oc(-c4ccc5ccccc5c4)nc3c2)c1 -27.5%
CCc1ccccc1N(C)C(=O)C1CCCN(c2ncnc3onc(-c4ccc(F)cc4)c23)C1 (configuration not stated) -0.647%
O=C(CSc1ncc(-c2ccccc2)[nH]1)Nc1ccc(F)cc1F -25.7%
Cc1ccc(CCNC(=O)c2ccc3c(c2)nc2n3CCC(C)C2)cc1 (configuration not stated) -11%
N#CN1CCC(NS(=O)(=O)c2cccc(F)c2)C1 (configuration not stated) -4.11%
CC[C@@H](C)[C@@H](C(=O)N1CCN(C(=O)OC(C)(C)C)CC1)n1cc(CCC(=O)O)nn1 -14.1%
COc1ccccc1OCC(=O)OCc1cc(-c2ccco2)on1 -15.5%
CC1CCCN(CC(=O)Nc2cc(Cl)ccc2Oc2ccccc2)C1 (configuration not stated) 50.3%
O=C(CSc1ncn[nH]1)Nc1nsc(-c2ccccc2)n1 -12.6%
COc1cc(OC)cc(-c2nc3nc(C)c(CCC(=O)Nc4ccc(C)cc4)c(C)n3n2)c1 -21.2%
O=C(Cn1cnc2c(OCc3ccccc3)ncnc21)NCCCn1ccnc1 -13.8%
COCCn1c(CCC(=O)Nc2cc(C)ccc2C)nc2cccnc21 -15.1%
CCc1ccccc1NC(=O)c1cnn(-c2ccc(F)cc2)c1C1CCNCC1 5.18%
COc1cc(CN(CC2CCCO2)C(=O)c2ccccc2F)cc(OC)c1OC (configuration not stated) -20.4%
O=C(c1cccc(Cl)c1)N1CCN(CCc2ccncc2)CC1 -0.662%
Cc1ccc(C(=O)Nc2ccc3[nH]c(=O)c(=O)[nH]c3c2)cc1 -2.05%
COc1ccccc1-c1nnc(-c2ccc(F)cc2)o1 -3.47%
Cc1ccc(N2CC(C(=O)Nc3ccc(N(C)C)cc3)CC2=O)cc1Cl (configuration not stated) -14.2%
Nc1ccc(C(=O)Nc2ccccc2N)cc1 -8.97%
Cc1ccc2c(Cl)c(C(=O)NCCCn3ccnc3)sc2c1 -35.4%
O=c1c2ccccc2c(-c2ccc(F)cc2)nn1-c1ccc(C(F)(F)F)cc1 28.6%
O=C(NCCN1CCOCC1)Nc1cccc(Cl)c1 4.56%
CCn1c(CNC(=O)C23CC4CC(CC(C4)C2)C3)nnc1SCC(=O)Nc1ccc(OC)cc1 -11.8%
COc1ccc(CCN2C(=O)c3oc4cc(C)cc(C)c4c(=O)c3C2c2ccccc2F)cc1OC (configuration not stated) -10.7%
Cc1nnc(SCC(=O)NNC(=O)c2ccc(Cl)cc2)n1CC1CCCO1 (configuration not stated) -2.01%
COC(=O)c1cccc(N(CC(=O)NCC2CCCO2)C(=O)CCC(=O)Nc2cc(C)on2)c1 (configuration not stated) 0.702%
Cc1cccc(Nc2nc(C)nc(N)c2S(=O)(=O)c2ccccc2)c1 -11.2%
CCc1cc2c(cc3c(=O)n(CC(=O)NCc4cccc(Cl)c4)nc(CC)n32)s1 -15.3%
Cc1cccc(C(CC(=O)NCC2(c3ccccc3)CCCC2)c2ccccc2)c1O (configuration not stated) -5.84%
CCOC(=O)c1ccc(NC(=O)c2ncn(-c3ccccc3)n2)cc1 -1.37%
CCN1C(=O)c2ccccc2S(=O)c2ccc(C(=O)NCc3ccc(F)cc3)cc21 (configuration not stated) 1.68%
COc1ccc(Cc2nnc(SC)[nH]c2=O)cc1 -2.11%
CC(C)Oc1ccc(CCc2nnc(SCC(=O)O)n2-c2ccccc2)cc1 -11.2%
Cc1ccc(OC(=O)CSc2nnc(-c3cccs3)o2)cc1 -19.9%
Cc1cc(C)c(NC(=O)Cn2c(SCC(=O)NCc3ccccc3)nc3ccccc32)c(C)c1 -28.8%
COc1ccc(C2CC(=O)Nc3c2c(=O)nc2c(C)cccn32)cc1OC (configuration not stated) -18.9%
Cc1ccc(C)c(N2CCN(C(=O)Cn3ncn4cccc4c3=O)CC2)c1 -4.23%
CCC(=O)N1c2ccccc2CC1C(=O)N1CCN(c2ccccc2)CC1 (configuration not stated) -6.62%
CC1=C(C(=O)OCc2ccc(C)cc2)C(c2c(Cl)cccc2Cl)CC(=O)N1 (configuration not stated) 2.4%
C=CCNCCCCOc1ccccc1 2.82%
Cn1nnnc1SCCCNCc1cccc(OCc2ccc(Cl)cc2)c1 -10.9%
CCc1nnc(SCc2c(F)cccc2Cl)c2cc3sccc3n12 -16.5%
CCCCCCC1(C)NC(c2ccc3c(c2)OCO3)=CC(c2ccccc2O)N1 (configuration not stated) -14.6% [at 57.1 µM]
C#CCOc1ccccc1/C=C1/C(=O)ON=C1C -25.8%
COc1ccc(CCn2c3c(c(=O)[nH]c2=S)CN(C(C)C)CN3)cc1OC -21.8%
Cc1ccc(Cl)cc1NC(=O)CSc1nccn1C -11.9%
CC(C)(C)CN1C(=O)C(=O)NC[C@H]1Cc1cccc2ccccc12 -5.07%
CCCS(=O)(=O)c1ncc(Cl)c(C(=O)Nc2scc(-c3ccccc3)c2C(=O)OCC)n1 -35.8%

Potency, active:
Cn1c(SCc2nc3ccccc3s2)nnc1-c1ccc2c(c1)OCO2 31.6 µM
O=C(c1ccc(CS(=O)(=O)c2ccccc2)o1)N1CCN(c2ccccc2)CC1 56.2 µM
Cc1csc(NC(=O)CN2CCCCCC2)n1 1.58 µM
Oc1c(Cl)cc(Cl)c(Cl)c1Cc1c(O)c(Cl)cc(Cl)c1Cl 79.4 µM
C=CCc1cc(C)ccc1OCCCn1ccnc1 20 µM
O=c1[nH]n2c(=O)c3c([nH]c2c1N=Nc1ccccc1)CCC3 50.1 µM
C=CCn1c(-c2ccccc2OCC)n[nH]c1=S 4.47 µM
CC(NC(=O)c1ccco1)C(=O)Nc1nc(-c2ccccn2)cs1 (configuration not stated) 44.7 µM
O=C1Nc2ccc(Br)cc2/C1=N/N=C/C1=C(N2CCOCC2)C(=C\c2ccccc2)/CC1 5.01 µM
Nc1ccccc1SC(C[N+](=O)[O-])c1ccccc1 (configuration not stated) 6.31 µM
COc1ccc2nc(N3C(=O)C(O)=C(C(=O)c4ccco4)C3c3ccco3)sc2c1 (configuration not stated) 0.794 µM
CCN(C(=O)CN1CCN(Cc2ccccc2)CC1)c1c(N)n(Cc2ccccc2)c(=O)[nH]c1=O 12.6 µM
Cc1cc(/C=C2\SC(=O)N(C)C2=O)c(C)n1-c1cccc(C(=O)O)c1 56.2 µM
C=CCO/N=C/C1=C(O)C(C(=O)OC)C(C)(C)CC1=O (configuration not stated) 79.4 µM
COc1ccc(N2CCC(CNC(=S)Nc3c(C)cccc3C)C2)cc1 (configuration not stated) 39.8 µM
CCCCN1C(=O)CCC(C(=O)O)C1c1ccc(OC)cc1 (configuration not stated) 89.1 µM
N#C/C(=C\C1=C(N2CCOCC2)C(=C\c2ccccc2)/CC1)C(=O)Nc1ccccc1F 4.47 µM
C#CCOCCOCCOCCNc1nc(N2CCN(C(=O)C(Cc3ccc(O)cc3)n3cc(C(N)CC(C)C)nn3)CC2)nc(N2CCN(C(=O)C(Cc3ccc(O)cc3)n3cc(C(N)C(C)CC)nn3)CC2)n1 (configuration not stated) 50.1 µM
O=C(NCCCNCc1ccccc1)c1ccc(/C=N/O)nc1 7.94 µM
Cc1cc(NC(=O)Nc2ccccc2[N+](=O)[O-])no1 22.4 µM
CCN(CC)c1ccc(NC(=O)CN2CCN(CC(=O)Nc3ccc(Cl)cc3)CC2)cc1 44.7 µM
